Measured values as given in PubChem BioAssay (EPA / NIEHS).
Values joined by “and” are separate entries in the source; they are usually repeats but may differ in a detail not shown here. Equal values may be shown once. Inconclusive results are not listed. Some structures have more than one record in an assay (separate samples or runs), and their calls can disagree. Active and inactive are the calls of the source. How the source made its calls, unless noted: active means hit-call score of the fitted dose curve at least 0.9, where 1 is the maximum; inactive means score below 0.9.

Legend:
[1] = BSK_SAg_PBMCCytotoxicity: PBMC Cytotoxicity Assessment in the BioMAP Diversity Plus: SAg Assay (AID 2283093); conditions: primary human HUVEC with PBMC;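 further: PBMC viability measured as Alamar Blue reduction fluorescence at 546/580 nm; fitted both ways against DMSO so a hit may be loss or gain of signal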;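 on AC50: PBMC superantigen activated with SEB plus TSST-1 one hour after compound addition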
In short: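 Alamar Blue reduction (6 h, 546/580 nm) reports PBMC cytotoxicity after 90 h superantigen activation (SEB, TSST-1; 20 ng/mL final each) with 1 h compound pre-treatment. Gain or loss of signal fitted versus DMSO.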

[2] = read-out: Interleukin-8 (IL8), CXCL8 (gene 3576); assay: BSK_SAg_IL8: BioMAP Diversity Plus: SAg Assay for Interleukin-8 (IL8) Biomarker Activity (AID 2283094); conditions: primary human HUVEC with PBMC; actives raise or lower the signal
In short: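 Chemicals were dosed onto a human endothelial–PBMC co-culture, and IL-8 was quantified by ELISA after 24 h. Both increases and decreases were fitted relative to DMSO.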

[3] = BSK_SAg_Proliferation: Cell Proliferation Assessment in the BioMAP Diversity Plus: SAg Assay (AID 2283095); conditions: primary human HUVEC with PBMC;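 further: relative cell number as total protein by SRB absorbance in sub-confluent culture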
In short: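 Absorbance of sulforhodamine B at 560 nm reports total protein in a human vascular endothelial/PBMC co-culture after 96 h chemical exposure. Gain or loss of signal is fitted in both directions against DMSO.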

[4] = BSK_SAg_SRB: Viability Assessment in the BioMAP Diversity Plus: SAg Assay (AID 2283096); conditions: primary human HUVEC with PBMC;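 further: cells read one day after compound addition; hits may be either gain or loss of signal compared with DMSO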
In short: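 This overt-cytotoxicity endpoint quantifies protein in human endothelial/PBMC co-cultures at 24 h using SRB absorbance (560 nm) after trichloroacetic acid fixation. Values reflect signal change from the DMSO negative control, fitted bidirectionally.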

[5] = target: human CYP2A6, CYP2A6 (gene 1548) (UniProt P11509); assay: NVS_ADME_hCYP2A6: NovaScreen (NVS) CYP450-related Enzyme Activity (ADME) Assay for human CYP2A6 (AID 2283099; active means hit-call score of the fitted dose curve at least 0.9, where 1 is the maximum)
In short: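 Fluorescent substrate turnover by recombinant CYP2A6 (insect cell source), 0.5 h read. Screen: 10 uM, duplicate; threshold hits (e.g. 30% inhibition) → singleton concentration-response, top 20 uM. Positive and negative controls on every plate.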

[6] = target: human Acid Phosphatase 1 (ACP1), ACP1 (gene 52) (UniProt P24666); assay: NVS_ENZ_hACP1: NovaScreen (NVS) Enzymatic Assay for human Acid Phosphatase 1 (ACP1) (AID 2283136; active means hit-call score of the fitted dose curve at least 0.9, where 1 is the maximum)
In short: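 Cell-free fluorescence read-out of phosphatase activity, substrate and product separated by mobility shift, taken 1.5 h after compound addition; protein produced in Sf9. Single 25 uM duplicate screen, followed by concentration series for actives, scored as signal loss relative to DMSO.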

[7] = target: human Beta-secretase (BACE), BACE1 (gene 23621) (UniProt P56817); assay: NVS_ENZ_hBACE: NovaScreen (NVS) Enzymatic Assay for human Beta-secretase (BACE) (AID 2283140; active means hit-call score of the fitted dose curve at least 0.9, where 1 is the maximum;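 further: hits are inhibitors that reduce fluorescent substrate signal versus DMSO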)
In short: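 Fluorescence intensity read-out of protease activity defines this endpoint; signal loss relative to DMSO baseline marks inhibition. Recombinant enzyme from SF9 cells, cell-free format, 1 h exposure. Single-concentration duplicate screen (25 uM) precedes concentration-series follow-up.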

[8] = target: human AKT serine/threonine Kinase 1 (AKT1), AKT1 (gene 207) (UniProt P31749); assay: NVS_ENZ_hAKT1: NovaScreen (NVS) Enzymatic Assay for human AKT serine/threonine Kinase 1 (AKT1) (AID 2283138; active means hit-call score of the fitted dose curve at least 0.9, where 1 is the maximum)
In short: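 Compounds were first tested in duplicate at 25 uM, and those passing a threshold such as 30% inhibition were run in concentration-response to a maximum of 50 uM. Enzyme activity was measured after 1 h by fluorescence following substrate/product mobility-shift separation.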

[9] = target: human AKT serine/threonine Kinase 2 (AKT2), AKT2 (gene 208) (UniProt P31751); assay: NVS_ENZ_hAKT2: NovaScreen (NVS) Enzymatic Assay for human AKT serine/threonine Kinase 2 (AKT2) (AID 2283141; active means hit-call score of the fitted dose curve at least 0.9, where 1 is the maximum)
In short: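 Cell-free fluorescence/electrophoretic mobility shift readout of recombinant human AKT2 activity, 1 h after chemical dosing. Duplicate primary screen at 25 uM, then singleton concentration-response up to 50 uM; loss of signal versus DMSO baseline.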

[10] = target: Cytochrome P450 3A4 (Homo sapiens) (UniProt P08684); assay: NVS_ADME_hCYP3A4: NovaScreen (NVS) CYP450-related Enzyme Activity (ADME) Assay for human CYP3A4 (AID 2283110; active means hit-call score of the fitted dose curve at least 0.9, where 1 is the maximum)
In short: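 Activity is derived from decreased fluorescence intensity relative to acetonitrile, measured 0.33 hour after dosing insect-cell-expressed CYP3A4 in a cell-free format. Screening used 10 uM in duplicate before concentration-response follow-up.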

[11] = target: human Colony Stimulating Factor 1 Receptor (CSF1R), CSF1R (gene 1436) (UniProt P07333); assay: NVS_ENZ_hCSF1R: NovaScreen (NVS) Enzymatic Assay for human Colony Stimulating Factor 1 Receptor (CSF1R) (AID 2283150; active means hit-call score of the fitted dose curve at least 0.9, where 1 is the maximum)
In short: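 Compounds screened in duplicate at 25 uM, then concentration-response (top 50 uM) for those passing threshold such as 30% inhibition; recombinant CSF1R activity measured 1 h post-dosing via fluorescent substrate/product mobility-shift separation, loss of signal versus DMSO.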

Measured: AC50

human CYP2A6, CYP2A6 (gene 1548), sequence (P11509 whole entry, looked up): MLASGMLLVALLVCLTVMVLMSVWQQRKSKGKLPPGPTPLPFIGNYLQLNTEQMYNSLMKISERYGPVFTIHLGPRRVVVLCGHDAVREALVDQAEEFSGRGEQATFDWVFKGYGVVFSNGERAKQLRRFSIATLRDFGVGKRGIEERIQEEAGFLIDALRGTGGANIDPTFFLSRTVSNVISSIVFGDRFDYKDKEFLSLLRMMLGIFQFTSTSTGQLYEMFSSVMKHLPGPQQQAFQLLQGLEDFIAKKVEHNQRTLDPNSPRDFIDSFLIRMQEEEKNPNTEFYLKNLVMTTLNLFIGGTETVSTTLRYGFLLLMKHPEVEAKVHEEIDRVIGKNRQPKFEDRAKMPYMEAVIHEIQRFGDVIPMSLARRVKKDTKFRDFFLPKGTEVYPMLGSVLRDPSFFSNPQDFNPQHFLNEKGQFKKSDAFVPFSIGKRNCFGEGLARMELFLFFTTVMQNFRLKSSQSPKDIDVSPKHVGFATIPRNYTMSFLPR
human AKT serine/threonine Kinase 2 (AKT2), AKT2 (gene 208), sequence (P31751 whole entry, looked up): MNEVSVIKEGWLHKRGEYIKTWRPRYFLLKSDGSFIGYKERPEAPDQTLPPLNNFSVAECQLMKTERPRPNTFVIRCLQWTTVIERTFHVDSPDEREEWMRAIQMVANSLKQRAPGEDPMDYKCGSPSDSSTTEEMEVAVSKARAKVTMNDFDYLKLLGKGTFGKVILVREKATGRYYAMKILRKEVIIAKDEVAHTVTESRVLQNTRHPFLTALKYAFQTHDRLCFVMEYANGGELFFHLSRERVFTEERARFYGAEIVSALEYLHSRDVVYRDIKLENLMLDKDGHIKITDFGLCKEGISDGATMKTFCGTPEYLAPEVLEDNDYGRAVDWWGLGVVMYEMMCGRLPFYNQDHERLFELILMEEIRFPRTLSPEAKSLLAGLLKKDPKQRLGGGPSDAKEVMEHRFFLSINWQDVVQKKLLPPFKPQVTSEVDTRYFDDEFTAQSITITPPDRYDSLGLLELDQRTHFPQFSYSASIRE
Cytochrome P450 3A4 (Homo sapiens), sequence (P08684 whole entry, looked up): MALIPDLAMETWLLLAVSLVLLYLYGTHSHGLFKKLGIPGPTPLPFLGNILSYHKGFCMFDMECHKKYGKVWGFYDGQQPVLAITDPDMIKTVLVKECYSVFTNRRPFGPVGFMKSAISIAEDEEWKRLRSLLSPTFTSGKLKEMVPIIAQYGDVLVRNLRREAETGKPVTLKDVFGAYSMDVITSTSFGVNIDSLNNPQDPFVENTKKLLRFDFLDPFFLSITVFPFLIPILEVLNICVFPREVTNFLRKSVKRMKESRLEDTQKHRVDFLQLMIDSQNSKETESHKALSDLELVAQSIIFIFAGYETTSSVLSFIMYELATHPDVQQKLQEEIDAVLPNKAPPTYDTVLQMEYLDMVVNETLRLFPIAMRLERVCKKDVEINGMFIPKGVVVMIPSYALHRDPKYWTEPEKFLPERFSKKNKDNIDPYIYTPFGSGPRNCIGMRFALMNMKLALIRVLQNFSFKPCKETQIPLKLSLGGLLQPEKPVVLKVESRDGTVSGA
human AKT serine/threonine Kinase 1 (AKT1), AKT1 (gene 207), sequence (P31749 whole entry, looked up): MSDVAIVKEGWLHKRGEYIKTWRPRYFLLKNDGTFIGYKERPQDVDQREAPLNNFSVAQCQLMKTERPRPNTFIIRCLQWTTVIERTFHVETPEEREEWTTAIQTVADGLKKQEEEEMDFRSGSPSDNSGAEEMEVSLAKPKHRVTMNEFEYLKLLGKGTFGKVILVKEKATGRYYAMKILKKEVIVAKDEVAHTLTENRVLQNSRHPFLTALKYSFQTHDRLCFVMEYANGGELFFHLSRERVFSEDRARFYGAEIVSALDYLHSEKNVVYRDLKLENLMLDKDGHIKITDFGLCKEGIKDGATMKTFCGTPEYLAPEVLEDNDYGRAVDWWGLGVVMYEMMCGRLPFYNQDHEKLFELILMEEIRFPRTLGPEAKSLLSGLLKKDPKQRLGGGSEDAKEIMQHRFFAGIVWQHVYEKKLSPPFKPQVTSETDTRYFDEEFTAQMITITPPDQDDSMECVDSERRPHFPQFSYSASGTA
human Colony Stimulating Factor 1 Receptor (CSF1R), CSF1R (gene 1436), sequence (P07333 whole entry, looked up): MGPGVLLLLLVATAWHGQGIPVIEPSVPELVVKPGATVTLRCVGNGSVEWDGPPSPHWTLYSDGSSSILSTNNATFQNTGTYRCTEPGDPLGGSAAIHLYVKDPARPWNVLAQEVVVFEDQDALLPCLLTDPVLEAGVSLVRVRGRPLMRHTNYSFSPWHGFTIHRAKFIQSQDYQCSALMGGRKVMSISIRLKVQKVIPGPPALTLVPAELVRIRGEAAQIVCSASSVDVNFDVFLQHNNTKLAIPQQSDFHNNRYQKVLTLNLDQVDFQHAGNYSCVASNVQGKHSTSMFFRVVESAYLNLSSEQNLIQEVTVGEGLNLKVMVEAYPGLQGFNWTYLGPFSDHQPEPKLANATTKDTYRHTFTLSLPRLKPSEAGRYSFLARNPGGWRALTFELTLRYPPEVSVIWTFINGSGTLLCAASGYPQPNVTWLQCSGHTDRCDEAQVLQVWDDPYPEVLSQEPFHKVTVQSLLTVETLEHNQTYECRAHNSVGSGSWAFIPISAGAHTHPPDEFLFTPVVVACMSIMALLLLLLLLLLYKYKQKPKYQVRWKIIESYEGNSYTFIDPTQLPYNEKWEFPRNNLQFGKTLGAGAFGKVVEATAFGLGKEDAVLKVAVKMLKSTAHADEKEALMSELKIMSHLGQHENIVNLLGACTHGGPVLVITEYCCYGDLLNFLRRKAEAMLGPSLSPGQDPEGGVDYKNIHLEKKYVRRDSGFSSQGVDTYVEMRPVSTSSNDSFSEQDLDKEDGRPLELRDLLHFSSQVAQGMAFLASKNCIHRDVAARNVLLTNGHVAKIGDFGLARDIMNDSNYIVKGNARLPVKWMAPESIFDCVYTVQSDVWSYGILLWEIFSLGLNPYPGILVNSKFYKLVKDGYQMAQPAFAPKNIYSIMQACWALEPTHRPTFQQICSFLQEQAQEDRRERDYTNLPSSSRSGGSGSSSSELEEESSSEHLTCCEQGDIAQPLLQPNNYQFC
human Acid Phosphatase 1 (ACP1), ACP1 (gene 52), sequence (P24666 whole entry, looked up): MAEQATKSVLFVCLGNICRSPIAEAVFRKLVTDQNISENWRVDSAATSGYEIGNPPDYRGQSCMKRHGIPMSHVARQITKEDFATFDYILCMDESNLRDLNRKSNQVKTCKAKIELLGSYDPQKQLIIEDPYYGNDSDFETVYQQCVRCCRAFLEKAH
human Beta-secretase (BACE), BACE1 (gene 23621), sequence (P56817 whole entry, looked up): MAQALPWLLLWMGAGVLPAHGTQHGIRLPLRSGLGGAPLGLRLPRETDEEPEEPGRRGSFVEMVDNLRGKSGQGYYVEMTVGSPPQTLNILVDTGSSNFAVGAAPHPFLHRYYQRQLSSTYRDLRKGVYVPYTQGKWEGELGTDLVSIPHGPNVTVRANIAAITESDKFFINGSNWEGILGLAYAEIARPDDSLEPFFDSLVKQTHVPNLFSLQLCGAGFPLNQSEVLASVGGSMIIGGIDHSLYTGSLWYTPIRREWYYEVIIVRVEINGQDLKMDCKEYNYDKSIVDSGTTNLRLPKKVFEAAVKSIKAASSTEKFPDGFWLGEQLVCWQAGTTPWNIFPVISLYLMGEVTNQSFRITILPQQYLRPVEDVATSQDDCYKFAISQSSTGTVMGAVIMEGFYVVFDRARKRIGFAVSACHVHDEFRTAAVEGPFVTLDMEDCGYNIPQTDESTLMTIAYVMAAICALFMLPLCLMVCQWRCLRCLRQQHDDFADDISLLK

CC(=O)c1ccc2c(c1)[C@H](NC(=O)c1ccc(F)cc1)[C@@H](O)C(C)(C)O2
inactive: [1] | [2] | [4]
active: [3] 4.31 µM

CCn1nc(Cc2ccccc2)cc1C1CCN(C[C@H]2C[C@H](N(C)[C@@H](C(=O)O)C(C)C)C[C@@H]2c2cccc(F)c2)CC1
inactive: [1] | [2] | [3] | [4]

COC(=O)CC(=O)OC
inactive: [1] | [2] | [3] | [4]

O=C(O)CCN(C1(C(=O)NO)CCCC1)S(=O)(=O)c1ccc(Oc2ccc(F)cc2)cc1
inactive: [1] | [2] | [3] | [4]

CCCCCCCCCCCCc1ccccc1
inactive: [1] | [2] | [3] | [4]

O=C1CCCCCN1
inactive: [1] | [2] | [3] | [4]

CC(C)CCCCCCOC(=O)c1ccc(C(=O)OCCCCCCC(C)C)c(C(=O)OCCCCCCC(C)C)c1
inactive: [1] | [2] | [3] | [4]

CC[C@H]1OC(=O)[C@H](C)[C@@H](O[C@H]2C[C@@](C)(OC)[C@@H](O)[C@H](C)O2)[C@H](C)[C@@H](O[C@@H]2O[C@H](C)C[C@H](N(C)C)[C@H]2O)[C@](C)(O)C[C@@H](C)C(=O)[C@H](C)[C@@H](O)[C@]1(C)O
inactive: [1] | [2] | [3] | [4]

CC[C@H]1CC[C@H](NCc2cc3c(cc2OC)[C@H]2C[C@H]2C(=O)N3C)[C@H](c2ccccc2)N1
inactive: [1] | [2] | [3] | [4]

Nc1nc2ncc(CNc3ccc(C(=O)N[C@@H](CCC(=O)O)C(=O)O)cc3)nc2c(=O)[nH]1
not listed: [8] | [9] | [10] | [11]
inactive: all other assays above

CC1=CC(=O)CC(C)(C)C1
inactive: [1] | [2] | [3] | [4] | [5]

COC(=O)c1ccccc1O
inactive: [1] | [2] | [3] | [4]

CCCCC(CC)COC(=O)CCCCCCCCC(=O)OCC(CC)CCCC (stereo unspecified)
inactive: [1] | [2] | [3] | [4]

Cn1cnc([N+](=O)[O-])c1Sc1ncnc2nc[nH]c12
active: [1] 13.7 µM | [3] 17.3 µM and 7.53 µM and 7.26 µM
inactive: [1] | [4] | [8] | [9]

O=C(CCCCCCCCc1cccnc1)N1CCC(C=C(c2ccccc2)c2ccccc2)CC1
active: [1] 10.3 µM | [2] 6.46 µM | [3] 6.21 µM | [4] 12.7 µM

Nc1cccc(N)c1
inactive: [1] | [2] | [3] | [4]

CCN(C(=O)c1cc(C)cc(OC[C@H](C)Nc2ccncc2)c1)C(C)C
inactive: [1] | [2] | [3] | [4] | [11]
active: [10] 2.87 µM
